Compounds without any hit were thinned out: in the full panel of roughly 83,000, 20% have a hit.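 Percent growth is the endpoint: 0 to 100 indicates growth inhibition (40 means 60% inhibition), 0 means no net growth, and negative values indicate cell death.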 Values without a mark were called inactive. Active and inactive are the calls of the source. Rule for the calls: active = growth percent below 10; inactive = the rest.

For 13 molecules, growth results are on record in PubChem BioAssay (NCI).

What all share (assay): NCI-60 one-dose screen, 48 h (100 = growth as untreated, 0 = no growth, -100 = all killed)
Holding throughout (settings): 10 µM

Assay [1] relates to K-562 leukemia.
The test system of assay [2] is MALME-3M melanoma.
Assay [3] concerns MDA-MB-231 breast.
Assay [4] has as its system RXF 393 renal.
For assay [5], the system named is SF-268 CNS.
Assay [6] deals with SF-295 CNS.
Assay [7] has as its system SF-539 CNS.
The test system of assay [8] is UACC-257 melanoma.
Assay [9] has as its system M14 melanoma.
The subject of assay [10] is HCT-15 colon.

For the molecule `O=C1/C(=C\c2ccc(F)cc2)CN(C(=O)c2ccc([N+](=O)[O-])cc2)C/C1=C\c1ccc(F)cc1`, the growth in assay [1] was 1.96% (active); in assay [2], 40.5%; in assay [3] it was 0.131% (active); in assay [4] it was -2.85% (active); in assay [5], 29.2%; in assay [6], 10.4%. The growth in assay [7] was 58%; in assay [8], 67%; in [9] it was 2.02% (active); in assay [10] it was 7.31% (active).
As to `O=C1/C(=C\c2ccc(Br)cc2)CN(C(=O)c2ccccc2F)C/C1=C\c1ccc(Br)cc1`, the growth in assay [1] was 1.26% (active); in assay [2], -2.95% (active); in assay [3] it was -4.72% (active); in assay [4], -76.6% (active); in assay [5] it was 4.14% (active); in [6], -19.9% (active). Moreover, the growth in assay [7] was 3.38% (active); in assay [8], 30.6%; in assay [9], -47.8% (active); in [10] it was 5.63% (active).
`CCCCCCCCCCCCCCCC(=O)OC1[C@@H](OC(=O)CCCCCCCCCCCCCCC)[C@@H](C(=O)N[C@@H](CCCCN)C(=O)OC)O[C@H]1n1cnc2c(=O)[nH]c(NC(=O)C(C)C)nc21` (stereo not given in full): the growth is 82.9% in assay [1]; 98.5% in assay [2]; 118% in assay [3]; 105% in assay [4]; 97.1% in [5]; 108% in assay [6]. The growth in assay [7] was 103%; in [8], 90.1%; in assay [9], 93.7%; in assay [10], 96.6%.
Regarding `O=C(Nc1cccc(-n2cc(-c3ccncc3)c(-c3ccc(O)c(Cl)c3)n2)c1)Nc1cccc(C(F)(F)F)c1`, the growth was 2.72% (active) in assay [1]; -24.1% (active) in [2]; -22.1% (active) in assay [3]; -11.7% (active) in assay [4]; 9.04% (active) in [5]; -12.6% (active) in [6]. In addition, the growth in [7] is -8.84% (active); in assay [8], -19% (active); in assay [9], -8.16% (active); in assay [10], 14.9%.
For `Cc1ccc(N=Nc2c(N)nc(N)[nH]c2=O)cc1C`, the growth in [1] was 90.9%; in assay [2], 89.9%; in assay [3], 117%; in assay [4], 110%; in assay [5], 111%; in [6] it was 112%. In addition, the growth is 102% in assay [7], 107% in assay [8], 97.2% in assay [9] and 103% in assay [10].
Turning to `COc1ccc(-c2cc(/C=C/C(=O)c3cc(OC)c(OC)c(OC)c3)[nH]n2)cc1OC`, the growth is 5.1% (active) in assay [1]; -17.5% (active) in assay [2]; -25.3% (active) in assay [3]; -16.9% (active) in assay [4]; -45.7% (active) in assay [5]; 29.1% in [6]. Also, the growth in assay [7] is -51.4% (active); in assay [8], 69.6%; in assay [9], 53.2%; in assay [10], -15.5% (active).
On to `C#Cc1ccc(-n2c(/C=C/c3ccc(Cl)c(F)c3)nc3ncccc3c2=O)cc1`, for which the growth in assay [1] is -8.5% (active); in [2] it was -60.4% (active); in assay [3], -29.8% (active); in [4], -76.2% (active); in assay [5] it was -61.9% (active); in assay [6] it was -60.1% (active). Moreover, the growth in [7] is 1.03% (active); in [8] it was -65.1% (active); in assay [9], -9.7% (active); in assay [10], 2.43% (active).
In the case of `O=C(Nc1cccc(-n2cc(-c3ccncc3)c(-c3ccc(O)c(Cl)c3)n2)c1)c1cccc(C(F)(F)F)c1`, the growth was 19.3% in assay [1]; 24.6% in [2]; -58.9% (active) in assay [3]; -12.4% (active) in [4]; 51.7% in assay [5]; 7.62% (active) in assay [6]. The growth in [7] was 27.4%; in assay [8], 33.3%; in [9] it was 28.4%; in assay [10], 23.8%.
Consider `Cc1c(Cl)cccc1NC(=O)c1sc2nc3c(cc2c1N)C(=O)CCC3`, for which the growth was 7.09% (active) in assay [1]; 40.1% in [2]; 12.6% in assay [3]; -16.4% (active) in assay [4]; 37.4% in assay [5]; -8.15% (active) in assay [6]. For the same molecule, the growth in [7] was -40.7% (active); in assay [8] it was 48.1%; in assay [9], 3.72% (active); in assay [10], 21%.
As for `Nc1nc(-c2ccccc2Cl)cc(-c2ccc(Cl)cc2Cl)n1`, the growth in assay [1] is 27.3%; in [2], 86.6%; in assay [3], 65%; in assay [4], 75.8%; in [5], 65.9%; in assay [6], 38.7%. For the same molecule, the growth in [7] was 72.2%; in assay [8] it was 93%; in assay [9], 53.5%; in assay [10], 90.2%.
As for `Cn1c([N+](=O)[O-])cnc1/C=C1\Oc2cc(Cl)ccc2C1=O`, the growth in assay [1] is 35.8%; in [2], -56.7% (active); in assay [3], -27.7% (active); in assay [4], -66.8% (active); in assay [5] it was -37.4% (active); in assay [6], 38.5%. Besides, the growth is 28% in [7], -42% (active) in assay [8], -34.7% (active) in [9] and 3.55% (active) in [10].
With `O=C(O)CC(Cl)C(Cl)CC(=O)O` (stereo not given), the growth in [1] is 103%; in [2] it was 90.7%; in assay [3], 117%; in assay [4], 127%; in assay [5], 105%; in [6], 92.7%. Moreover, the growth was 99.3% in assay [7], 92.2% in assay [8], 102% in assay [9] and 99.2% in [10].
In the case of `COc1cc(-c2cc(-c3cc4c([nH]c5ccccc54)c(-c4cc(OC)c(OC)c(OC)c4)n3)cc(-c3ccccc3)n2)cc(OC)c1OC`, the growth in assay [1] is 16.7%; in assay [2], 58.3%; in [3] it was 45.6%; in [4], 72.6%; in assay [5], 78.7%; in assay [6], 26.8%. Further, the growth in [7] was 66%; in assay [8], 89%; in [9] it was 50.9%; in [10], 51.6%.
